{
  "source": "PubChem BioAssay (Tox21)",
  "note": "Records with an inconclusive call do not appear. Unmarked numbers belong to inactive results. The call rests on the fitted dose curve; in most records, active means well fitted cell-killing curve with a large enough effect in the repeat runs; inconclusive means weak or mixed curves, or effect the other way; inactive means no such curve, though single readings can be large or run the other way. On the % scale 0 is the no-effect control and ±100 the full control effect.",
  "data": [
    {"assay": "Caspase-3/7 induction in CHO-K1 cells by small molecules, qHTS cell viability counter screen (AID 1346979); further: nearly all actives have a fitted effect of over 35% in size", "settings": "CellTiter-Fluor fluorescence, 17 h; series mostly up to 92.4 µM; activity change, negative = cytotoxicity: at the top concentration", "text": "National Center for Advancing Translational Sciences [NCATS]\nNIH Chemical Genomics Center [NCGC]\nU.S. Environmental Protection Agency [EPA]\nNational Institutes of Environmental Health Sciences [NIEHS]\nNational Toxicology Program [NTP]\nU.S. Food and Drug Administration [FDA]\nApoptosis is a process of programmed cell death and plays a central role in the development of multicellular organisms. It is a highly regulated process and induces cell death by activating caspases, which are the members of cysteine aspartic acid-specific protease (caspase) family. Caspases involved in apoptosis are classified by their mechanism of action as initiator caspases (caspase-2, -8, -9 and -10) and executioner caspases (caspase-3, -6, and -7). Inhibition of apoptosis results in number of cancers, autoimmune diseases, inflammatory diseases and viral infection. To identify small molecule compounds that induce apoptosis, a homogeneous, luminescent Caspase-Glo 3/7 assay was used. Wild type CHO-K1 cells were used to screen Tox21 libraries for identifying caspase-3/7 activity inducers. Also cytotoxicity of the compounds was tested in parallel by measuring the cell viability using CellTiter-Fluor assay system in the same wells.\nTox21 Assay Protocol Summary:\nCHO-K1 cells were dispensed at 1,500 per well in 5uL of culture medium into white solid bottom 1536-well plates (Corning Life Sciences, Corning, NY) using a Multidrop Combi (Thermo Scientific, Waltham, MA) dispenser. The assay plates were incubated at 37 C and 5% CO2 for 5hr, and then 23nL of compounds dissolved in DMSO and positive control were transferred using a Pintool station (Wako, San Diego, CA). The assay plates were incubated at 37C and 5% CO2 for 17hr. For cytotoxicity read, after 16hr incubation at 37C, 1uL CellTiter-Fluor reagent (Promega Corporation, Madison, WI) was added to each well of the assay plates using Flying Reagent Dispenser (FRD, Aurora Discovery, San Diego, CA). After 1hr incubation at 37C and 5% CO2, the fluorescence signal was quantified using a ViewLux plate reader (PerkinElmer, Shelton, CT).", "values": [
      {"molecule": "CCCCNc1ccccc1", "activity change, negative = cytotoxicity": "-5.11%"},
      {"molecule": "CCCOc1ccccc1-c1nc2n[nH]nc2c(=O)[nH]1", "activity change, negative = cytotoxicity": "11.3% [at 42.5 µM]"},
      {"molecule": "C=CCSCC1Nc2cc(Cl)c(S(N)(=O)=O)cc2S(=O)(=O)N1", "note": "(stereo not given)", "activity change, negative = cytotoxicity": "5.53% [at 42.5 µM]"},
      {"molecule": "O=C1C(CCS(=O)c2ccccc2)C(=O)N(c2ccccc2)N1c1ccccc1", "note": "(stereo not given)", "activity change, negative = cytotoxicity": "0.636% [at 42.5 µM]"},
      {"molecule": "Cc1ccc(N)cc1[N+](=O)[O-]", "activity change, negative = cytotoxicity": "-5%"},
      {"molecule": "CC12CCC(CC1=O)C2(C)C", "note": "(stereo not given)", "activity change, negative = cytotoxicity": "-3.12%"},
      {"molecule": "COc1ccc(NC(C)=O)cc1", "activity change, negative = cytotoxicity": "-7.64%"},
      {"molecule": "CCC(=O)c1cccc(Cl)c1", "activity change, negative = cytotoxicity": "2.15%"},
      {"molecule": "CCCOCC(C)OCC(C)O", "note": "(stereo not given)", "activity change, negative = cytotoxicity": "-2.73%"},
      {"molecule": "O=C(CCOCCOCCOCCOCCC(=O)Nc1c(I)cc(I)c(C(=O)O)c1I)Nc1c(I)cc(I)c(C(=O)O)c1I", "activity change, negative = cytotoxicity": "15.5% [at 42.5 µM]"},
      {"molecule": "CN(C)C(=O)Nc1ccccc1", "activity change, negative = cytotoxicity": "1.81%"},
      {"molecule": "CCCCN(CCO)CCO", "activity change, negative = cytotoxicity": "6.35%"},
      {"molecule": "Cc1c(F)cc2c(=O)c(C(=O)O)cn3c2c1CCC3C", "note": "(stereo not given)", "activity change, negative = cytotoxicity": "3.31% [at 42.5 µM]"},
      {"molecule": "CCC(C(=O)NC(N)=O)c1ccccc1", "note": "(stereo not given)", "activity change, negative = cytotoxicity": "12.7%"},
      {"molecule": "FC(F)(F)C(F)(F)C(F)(F)C(F)(F)C(F)(F)C(F)(F)C(F)(F)C(F)(F)C(F)(F)C(F)(F)F", "activity change, negative = cytotoxicity": "7.28% [at 8.39 µM]"},
      {"molecule": "C=C(C)[C@H]1CC=C(C)CC1", "activity change, negative = cytotoxicity": "-8.84%"},
      {"molecule": "C[N+](C)(C)CC[N+]1(C)Cc2c(Cl)c(Cl)c(Cl)c(Cl)c2C1", "activity change, negative = cytotoxicity": "0.841% [at 42.5 µM]"},
      {"molecule": "CC(C)(C)C(=O)/C=C/c1ccc(Cl)cc1", "activity change, negative = cytotoxicity": "1.22%"},
      {"molecule": "CCCC=O", "activity change, negative = cytotoxicity": "2.07%"},
      {"molecule": "CCN1CCN(c2cc3c(cc2F)c(=O)c(C(=O)O)cn3C2CC2)CC1", "activity change, negative = cytotoxicity": "7.71% [at 42.5 µM]"},
      {"molecule": "C#CC(O)CCCCC", "note": "(stereo not given)", "activity change, negative = cytotoxicity": "8.57%"},
      {"molecule": "CCCCCCCCCCC1CO1", "note": "(stereo not given)", "activity change, negative = cytotoxicity": "-1.23%"},
      {"molecule": "N[C@@H](CS)C(=O)O", "activity change, negative = cytotoxicity": "8.33%"},
      {"molecule": "CCCC(C)CO", "note": "(stereo not given)", "activity change, negative = cytotoxicity": "0.217%"},
      {"molecule": "C=CCOc1nc(OCC=C)nc(OCC=C)n1", "activity change, negative = cytotoxicity": "3.42%"},
      {"molecule": "OCC(CO)(CO)COCC(CO)(CO)CO", "activity change, negative = cytotoxicity": "10.5%"},
      {"molecule": "Nc1cc(N)cc(C(=O)O)c1", "activity change, negative = cytotoxicity": "0.406%"},
      {"molecule": "CC1=CCC2C(C1)C2(C)C", "note": "(stereo not given)", "activity change, negative = cytotoxicity": "1.83%"},
      {"molecule": "COc1cc(C)cc(O)c1", "activity change, negative = cytotoxicity": "2.77%"},
      {"molecule": "C=CC(=O)OCCCCCC", "activity change, negative = cytotoxicity": "2.61%"},
      {"molecule": "CCO[Si](CCCN=C=O)(OCC)OCC", "activity change, negative = cytotoxicity": "5.1%"},
      {"molecule": "CC(C)(C)CC(C)(C)N", "activity change, negative = cytotoxicity": "1.11%"},
      {"molecule": "c1ccc(SCCSc2ccccc2)cc1", "activity change, negative = cytotoxicity": "8.31%"},
      {"molecule": "c1ccc(CCCc2ccccn2)cc1", "activity change, negative = cytotoxicity": "8.83%"},
      {"molecule": "O=C1CC2(CCCC2)CC(=O)N1", "activity change, negative = cytotoxicity": "9.08% [at 42.5 µM]"},
      {"molecule": "CCCCCOC(=O)Nc1nc(=O)n([C@@H]2O[C@H](C)[C@@H](O)[C@H]2O)cc1F", "activity change, negative = cytotoxicity": "2.48% [at 42.5 µM]"},
      {"molecule": "Cc1ccc(Nc2ccc(O)c3c2C(=O)c2ccccc2C3=O)cc1", "activity change, negative = cytotoxicity": "-0.447%"},
      {"molecule": "O=C(O)c1ccccc1S", "activity change, negative = cytotoxicity": "8.47% [at 42.5 µM]"},
      {"molecule": "CCC(=O)Nc1cccc(N)c1", "activity change, negative = cytotoxicity": "8.22%"},
      {"molecule": "CCC(=O)/C=C/c1ccc(OC)cc1", "activity change, negative = cytotoxicity": "1.18%"}
    ]}
  ]
}
